The values below come from ChEMBL document CHEMBL3433997, “St. Jude Leishmania screening dataset” (2016).

Values joined by “and” are separate entries in the source; they are usually repeats but may differ in a detail not shown here. Identical values can stand only once.

Sequence of Solute carrier family 2, facilitated glucose transporter member 1 (Homo sapiens) (P11166 whole entry): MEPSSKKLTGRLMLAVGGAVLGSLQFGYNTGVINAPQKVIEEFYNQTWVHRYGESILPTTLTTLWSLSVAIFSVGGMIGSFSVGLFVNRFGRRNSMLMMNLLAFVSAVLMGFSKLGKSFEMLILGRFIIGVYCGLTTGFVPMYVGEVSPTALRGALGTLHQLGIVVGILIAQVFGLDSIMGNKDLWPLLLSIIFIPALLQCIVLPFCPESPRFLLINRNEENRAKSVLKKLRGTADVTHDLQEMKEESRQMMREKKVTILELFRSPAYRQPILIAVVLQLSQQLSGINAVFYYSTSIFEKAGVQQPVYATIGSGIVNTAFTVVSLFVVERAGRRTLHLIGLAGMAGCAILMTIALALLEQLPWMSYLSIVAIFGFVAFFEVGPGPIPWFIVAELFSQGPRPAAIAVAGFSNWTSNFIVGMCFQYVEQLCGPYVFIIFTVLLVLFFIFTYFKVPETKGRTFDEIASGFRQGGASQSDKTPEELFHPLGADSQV

This assay has as its target Solute carrier family 2, facilitated glucose transporter member 1 (Homo sapiens) (UniProt P11166). Put plainly: ST_JUDE_LEISH: Cytotoxicity at 2uM final concentration against transgenic Leishmania Mexicana promastigotes LmGLUT1 that are glucose transport deficient and complemented with the human glucose transporter GLUT1. Activity is measured by DNA content using SYBR green in vitro. In kind it is functional.
In the case of `CN1CC[C@H](N(Cc2ccccc2F)c2ccc(C#N)c(Cl)c2)C1`, the inhibition turned out to be 2.58%.

Consider `COCCNCc1cccc(-c2cccc(CN(C(=O)Nc3ccccc3)C3CCN(Cc4ccccc4)CC3)c2)c1`, for which the inhibition turned out to be 3.2%.

On to `CN(c1ccc(NC(=O)CCOc2ccccc2)cc1)C1CCN(Cc2cccc(O)c2)CC1`, for which the inhibition was determined as 1.64%.

`Cc1[nH]c2ccccc2c1C1CCN(CC2CCC(NC(=O)/C=C/c3ccc(Cl)c(Cl)c3)CC2)CC1` (centres undefined): the inhibition was determined as 6.8%.

For the compound `O=C(C=Cc1ccccc1O)N1CCC(CN2CCC(c3c[nH]c4ccccc34)CC2)CC1`, the inhibition turned out to be 2.59%.

For the compound `CCCCn1c(C)c(C(=O)OCC)c2cc(OC(C)=O)c(Br)cc21`, the inhibition was 1.92%.

Turning to `CN(c1cc(NC(=O)c2ccc(F)cc2)ccn1)C1CCN(Cc2cccc(F)c2)CC1`, the inhibition is 2.51%.

Consider `CC[C@H]1CN2CC[C@H]1C[C@@H]2[C@H](O)c1ccnc2ccc(O)cc12`, for which the inhibition was -0.84%.

With `C/C=C1/CN2CC[C@H]1C[C@H]2[C@H](O)c1ccnc2ccc(O)cc12`, the inhibition is -0.31%.

On to `O=C(/C=C/c1cc(F)c(F)cc1F)N1CCC(CN2CCC(c3c[nH]c4ccccc34)CC2)CC1`, for which the inhibition turned out to be 0.47%.

As for `CC(C)(C)c1ccc(Cn2nc(C(=O)N3CCN(C(=O)C4CCCO4)CC3)c3ccccc32)cc1` (centres undefined), the inhibition turned out to be 0.73%.

Regarding `O=[N+]([O-])c1ccc(Oc2c(Cl)cc(S(=O)(=O)N3CCC(CN4CCC(c5c[nH]c6ccccc56)CC4)CC3)cc2Cl)c(Cl)c1`, the inhibition turned out to be 1.89%.

On to `CCOc1ccc(Br)cc1/C=C/C(=O)Nc1ccc2c(c1)C1CCC2N1C` (centres undefined), for which the inhibition was 2.58%.

Turning to `CSc1nccc(-c2ccc(S(=O)(=O)NC3CCC(CN4CCC(c5c[nH]c6ccccc56)CC4)CC3)s2)n1` (centres undefined), the inhibition was 2.14% and 2.23%.

As for `C=CCOc1ccccc1CNCC(O)c1cccc(C(F)(F)F)c1` (centres undefined), the inhibition is 2.78%.

For the compound `CC(Cc1ccc(OCc2ccccc2)cc1)NCC(O)c1cccc(Cl)c1` (centres undefined), the inhibition came out at 5.48%.

As to `CC(C)CNCc1ccc(-c2ccc(CN(C(=O)NC3CCCCC3)C3CCN(Cc4ccccc4)CC3)cc2)cc1`, the inhibition was 7.16%.

With `COC(=O)c1ccc(CC(C)NCC(O)c2ccccc2Cl)cc1` (centres undefined), the inhibition was 0.96%.

Take `Cc1[nH]c2ccc(NS(C)(=O)=O)cc2c1C1CCN(CC2CCN(C(=O)/C=C/c3ccc(Cl)c(Cl)c3)CC2)CC1`: the inhibition was -0.42%.

As to `CCCCCC(C)C(C)c1cc(O)c2c(c1)OC1(C(C)C)CC(O)C(C)C2C1` (centres undefined), the inhibition was found to be 5.93%.

For the compound `O=C(NCCC1CCN(CCc2c[nH]c3ccccc23)CC1)Nc1ccc(Cl)c(Cl)c1`, the inhibition was found to be 3.67%.

Take `O=C(NC1CCC(CN2CCC(c3c[nH]c4ccccc34)CC2)CC1)c1ccc(-c2ccccc2[N+](=O)[O-])o1` (centres undefined): the inhibition turned out to be 3.68%.

Turning to `O=C(Nc1ccc(Cl)c(Cl)c1)N1CCC(CN2CCC(c3c[nH]c4ccccc34)CC2)CC1`, the inhibition came to 6.13%.

As for `O=C(/C=C/c1ccc(F)c(C(F)(F)F)c1)N1CCC(CN2CCC(c3c[nH]c4ccccc34)CC2)CC1`, the inhibition was found to be 0.7%.
